Source: the supplement of paper PMC11732987, “Enantioselective OTUD7B fragment discovery through chemoproteomics screening and high-throughput optimisation” (Communications Chemistry, 2025)

Columns and labels:
Experiment in all cases: log2 ratio of Biotin-Ahx-Ub-VS probe labelling (fragment/DMSO); higher = less target engagement (more negative = stronger competition), active = hit call of the paper (q ≤ 0.05, log2 ratio ≤ -1)
Conditions in all cases: compound concentration: 200 uM; treatment time: 3 h
USP34 = USP34 (UniProt Q70CQ2)
How it was run: (§1)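 Labelled DUBs from HEK293T lysate were NeutrAvidin-enriched, digested with LysC and trypsin, and run by diaPASEF LC-MS/MS. Before that, each 495 µg sample in Tris/CHAPS/IGEPAL buffer with protease inhibitors was treated in triplicate with fragment at 200 µM or vehicle for 3 h, then with Biotin-Ahx-Ub-VS at 0.5 µM final for 1 h. Values are average log2 ratios of fragment over vehicle by unpaired t-test, based on global-median-normalised Spectronaut label-free quantities from proteins with ≥2 unique peptides.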

USP36 = target: T1, USP36 (UniProt Q9P275)
T1 sequence (whole entry): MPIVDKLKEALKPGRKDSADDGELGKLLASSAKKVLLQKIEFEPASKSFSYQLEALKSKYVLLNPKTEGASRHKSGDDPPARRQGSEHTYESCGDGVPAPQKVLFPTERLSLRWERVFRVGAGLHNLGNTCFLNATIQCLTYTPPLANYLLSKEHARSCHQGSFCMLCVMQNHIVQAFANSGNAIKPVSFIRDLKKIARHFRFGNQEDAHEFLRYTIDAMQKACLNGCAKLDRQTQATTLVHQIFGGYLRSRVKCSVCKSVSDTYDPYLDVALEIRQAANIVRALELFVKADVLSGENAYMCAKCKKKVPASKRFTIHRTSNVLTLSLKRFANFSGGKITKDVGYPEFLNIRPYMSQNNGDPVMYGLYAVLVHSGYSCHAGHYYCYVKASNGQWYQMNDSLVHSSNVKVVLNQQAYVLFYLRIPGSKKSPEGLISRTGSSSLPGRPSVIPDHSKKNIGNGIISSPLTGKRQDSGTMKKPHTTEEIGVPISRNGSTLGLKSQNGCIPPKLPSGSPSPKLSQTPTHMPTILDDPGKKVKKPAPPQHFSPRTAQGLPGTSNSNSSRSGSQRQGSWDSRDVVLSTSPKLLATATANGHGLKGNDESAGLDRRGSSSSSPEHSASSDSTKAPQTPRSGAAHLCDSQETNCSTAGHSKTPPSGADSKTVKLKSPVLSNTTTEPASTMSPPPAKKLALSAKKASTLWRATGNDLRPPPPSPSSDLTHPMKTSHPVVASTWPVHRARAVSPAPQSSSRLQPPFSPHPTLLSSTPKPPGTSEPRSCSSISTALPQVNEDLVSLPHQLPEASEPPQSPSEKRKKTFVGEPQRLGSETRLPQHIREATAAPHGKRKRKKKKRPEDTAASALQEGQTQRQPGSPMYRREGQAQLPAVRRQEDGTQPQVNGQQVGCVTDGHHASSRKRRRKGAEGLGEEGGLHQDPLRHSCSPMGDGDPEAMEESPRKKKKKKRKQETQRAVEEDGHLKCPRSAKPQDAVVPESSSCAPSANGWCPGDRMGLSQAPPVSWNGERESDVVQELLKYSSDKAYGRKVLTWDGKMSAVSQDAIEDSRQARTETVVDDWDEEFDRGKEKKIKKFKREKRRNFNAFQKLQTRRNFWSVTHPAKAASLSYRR
How it was run: as §1

USP38 = target: T2, USP38 (UniProt Q8NB14)
T2 sequence (whole entry): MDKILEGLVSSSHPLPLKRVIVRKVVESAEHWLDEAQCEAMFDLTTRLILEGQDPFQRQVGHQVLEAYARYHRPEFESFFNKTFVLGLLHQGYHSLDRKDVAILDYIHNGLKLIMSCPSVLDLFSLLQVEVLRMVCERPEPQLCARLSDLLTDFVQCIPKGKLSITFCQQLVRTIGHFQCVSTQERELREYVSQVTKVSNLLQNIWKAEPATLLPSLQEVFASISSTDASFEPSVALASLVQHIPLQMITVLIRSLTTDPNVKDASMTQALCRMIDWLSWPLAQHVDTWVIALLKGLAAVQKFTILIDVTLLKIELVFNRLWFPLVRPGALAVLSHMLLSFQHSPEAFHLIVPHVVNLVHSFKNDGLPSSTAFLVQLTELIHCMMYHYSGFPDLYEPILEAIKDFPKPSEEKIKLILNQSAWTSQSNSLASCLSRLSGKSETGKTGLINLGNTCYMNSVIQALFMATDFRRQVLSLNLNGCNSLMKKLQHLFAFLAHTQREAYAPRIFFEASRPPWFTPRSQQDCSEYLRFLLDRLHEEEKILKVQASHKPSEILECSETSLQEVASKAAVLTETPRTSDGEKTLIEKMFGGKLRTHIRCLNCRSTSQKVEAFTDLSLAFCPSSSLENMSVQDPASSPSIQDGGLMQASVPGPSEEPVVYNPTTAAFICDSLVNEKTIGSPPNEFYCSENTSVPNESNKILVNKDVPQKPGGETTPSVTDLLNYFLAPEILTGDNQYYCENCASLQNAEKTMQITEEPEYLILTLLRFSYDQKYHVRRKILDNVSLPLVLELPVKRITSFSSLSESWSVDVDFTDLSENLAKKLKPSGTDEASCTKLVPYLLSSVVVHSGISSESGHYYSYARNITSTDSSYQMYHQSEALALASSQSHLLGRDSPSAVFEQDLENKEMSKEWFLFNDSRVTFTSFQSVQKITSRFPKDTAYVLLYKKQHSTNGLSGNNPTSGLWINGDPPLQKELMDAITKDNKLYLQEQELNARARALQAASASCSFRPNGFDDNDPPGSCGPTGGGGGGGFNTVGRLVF
How it was run: as §1

USP39 = target: T3, USP39 (UniProt Q53GS9)
T3 sequence (whole entry): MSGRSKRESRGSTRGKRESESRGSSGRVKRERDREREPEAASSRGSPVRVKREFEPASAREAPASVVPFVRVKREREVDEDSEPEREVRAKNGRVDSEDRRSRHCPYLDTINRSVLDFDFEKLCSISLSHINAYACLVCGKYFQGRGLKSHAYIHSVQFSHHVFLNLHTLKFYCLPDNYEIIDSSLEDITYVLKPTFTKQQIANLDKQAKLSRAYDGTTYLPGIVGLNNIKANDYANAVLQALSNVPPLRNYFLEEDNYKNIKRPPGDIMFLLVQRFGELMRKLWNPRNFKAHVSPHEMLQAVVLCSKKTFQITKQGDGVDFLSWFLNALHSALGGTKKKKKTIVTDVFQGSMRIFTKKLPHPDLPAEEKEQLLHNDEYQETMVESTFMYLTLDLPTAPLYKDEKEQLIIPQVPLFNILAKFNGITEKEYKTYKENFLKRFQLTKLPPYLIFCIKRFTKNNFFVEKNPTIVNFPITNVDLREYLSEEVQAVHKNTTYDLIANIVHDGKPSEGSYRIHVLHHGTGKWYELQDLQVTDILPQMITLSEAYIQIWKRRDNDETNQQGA
How it was run: as §1

USP4 = target: T4, USP4 (UniProt Q13107)
T4 sequence (whole entry): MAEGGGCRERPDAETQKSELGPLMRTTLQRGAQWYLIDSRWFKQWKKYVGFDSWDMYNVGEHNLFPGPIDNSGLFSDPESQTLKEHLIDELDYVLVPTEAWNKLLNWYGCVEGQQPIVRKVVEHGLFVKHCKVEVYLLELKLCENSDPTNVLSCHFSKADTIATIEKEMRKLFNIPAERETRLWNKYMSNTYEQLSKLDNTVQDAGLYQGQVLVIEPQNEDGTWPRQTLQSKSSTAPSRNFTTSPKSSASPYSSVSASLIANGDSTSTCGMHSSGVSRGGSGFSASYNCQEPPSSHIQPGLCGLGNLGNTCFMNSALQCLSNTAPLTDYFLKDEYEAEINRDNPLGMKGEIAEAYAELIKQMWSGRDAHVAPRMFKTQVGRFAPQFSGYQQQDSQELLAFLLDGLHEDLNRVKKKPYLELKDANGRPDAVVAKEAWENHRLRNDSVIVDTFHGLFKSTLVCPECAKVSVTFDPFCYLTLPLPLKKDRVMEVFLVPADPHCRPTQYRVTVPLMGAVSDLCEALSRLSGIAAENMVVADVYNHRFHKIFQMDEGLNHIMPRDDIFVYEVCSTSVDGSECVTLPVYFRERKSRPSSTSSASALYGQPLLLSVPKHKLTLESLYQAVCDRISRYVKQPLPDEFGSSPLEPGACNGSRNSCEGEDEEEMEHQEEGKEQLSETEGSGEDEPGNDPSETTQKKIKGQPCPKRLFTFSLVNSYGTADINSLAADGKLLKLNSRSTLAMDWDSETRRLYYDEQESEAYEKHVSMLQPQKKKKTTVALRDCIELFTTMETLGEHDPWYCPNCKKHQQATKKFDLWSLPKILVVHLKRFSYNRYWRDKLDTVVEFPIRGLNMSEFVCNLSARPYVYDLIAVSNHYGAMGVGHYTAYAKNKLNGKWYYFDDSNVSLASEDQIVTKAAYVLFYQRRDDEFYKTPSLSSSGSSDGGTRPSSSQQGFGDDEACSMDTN
How it was run: as §1

Measured: log2 ratio of Biotin-Ahx-Ub-VS probe labelling

USP34, sequence (Q70CQ2 whole entry, the tested form may be a part): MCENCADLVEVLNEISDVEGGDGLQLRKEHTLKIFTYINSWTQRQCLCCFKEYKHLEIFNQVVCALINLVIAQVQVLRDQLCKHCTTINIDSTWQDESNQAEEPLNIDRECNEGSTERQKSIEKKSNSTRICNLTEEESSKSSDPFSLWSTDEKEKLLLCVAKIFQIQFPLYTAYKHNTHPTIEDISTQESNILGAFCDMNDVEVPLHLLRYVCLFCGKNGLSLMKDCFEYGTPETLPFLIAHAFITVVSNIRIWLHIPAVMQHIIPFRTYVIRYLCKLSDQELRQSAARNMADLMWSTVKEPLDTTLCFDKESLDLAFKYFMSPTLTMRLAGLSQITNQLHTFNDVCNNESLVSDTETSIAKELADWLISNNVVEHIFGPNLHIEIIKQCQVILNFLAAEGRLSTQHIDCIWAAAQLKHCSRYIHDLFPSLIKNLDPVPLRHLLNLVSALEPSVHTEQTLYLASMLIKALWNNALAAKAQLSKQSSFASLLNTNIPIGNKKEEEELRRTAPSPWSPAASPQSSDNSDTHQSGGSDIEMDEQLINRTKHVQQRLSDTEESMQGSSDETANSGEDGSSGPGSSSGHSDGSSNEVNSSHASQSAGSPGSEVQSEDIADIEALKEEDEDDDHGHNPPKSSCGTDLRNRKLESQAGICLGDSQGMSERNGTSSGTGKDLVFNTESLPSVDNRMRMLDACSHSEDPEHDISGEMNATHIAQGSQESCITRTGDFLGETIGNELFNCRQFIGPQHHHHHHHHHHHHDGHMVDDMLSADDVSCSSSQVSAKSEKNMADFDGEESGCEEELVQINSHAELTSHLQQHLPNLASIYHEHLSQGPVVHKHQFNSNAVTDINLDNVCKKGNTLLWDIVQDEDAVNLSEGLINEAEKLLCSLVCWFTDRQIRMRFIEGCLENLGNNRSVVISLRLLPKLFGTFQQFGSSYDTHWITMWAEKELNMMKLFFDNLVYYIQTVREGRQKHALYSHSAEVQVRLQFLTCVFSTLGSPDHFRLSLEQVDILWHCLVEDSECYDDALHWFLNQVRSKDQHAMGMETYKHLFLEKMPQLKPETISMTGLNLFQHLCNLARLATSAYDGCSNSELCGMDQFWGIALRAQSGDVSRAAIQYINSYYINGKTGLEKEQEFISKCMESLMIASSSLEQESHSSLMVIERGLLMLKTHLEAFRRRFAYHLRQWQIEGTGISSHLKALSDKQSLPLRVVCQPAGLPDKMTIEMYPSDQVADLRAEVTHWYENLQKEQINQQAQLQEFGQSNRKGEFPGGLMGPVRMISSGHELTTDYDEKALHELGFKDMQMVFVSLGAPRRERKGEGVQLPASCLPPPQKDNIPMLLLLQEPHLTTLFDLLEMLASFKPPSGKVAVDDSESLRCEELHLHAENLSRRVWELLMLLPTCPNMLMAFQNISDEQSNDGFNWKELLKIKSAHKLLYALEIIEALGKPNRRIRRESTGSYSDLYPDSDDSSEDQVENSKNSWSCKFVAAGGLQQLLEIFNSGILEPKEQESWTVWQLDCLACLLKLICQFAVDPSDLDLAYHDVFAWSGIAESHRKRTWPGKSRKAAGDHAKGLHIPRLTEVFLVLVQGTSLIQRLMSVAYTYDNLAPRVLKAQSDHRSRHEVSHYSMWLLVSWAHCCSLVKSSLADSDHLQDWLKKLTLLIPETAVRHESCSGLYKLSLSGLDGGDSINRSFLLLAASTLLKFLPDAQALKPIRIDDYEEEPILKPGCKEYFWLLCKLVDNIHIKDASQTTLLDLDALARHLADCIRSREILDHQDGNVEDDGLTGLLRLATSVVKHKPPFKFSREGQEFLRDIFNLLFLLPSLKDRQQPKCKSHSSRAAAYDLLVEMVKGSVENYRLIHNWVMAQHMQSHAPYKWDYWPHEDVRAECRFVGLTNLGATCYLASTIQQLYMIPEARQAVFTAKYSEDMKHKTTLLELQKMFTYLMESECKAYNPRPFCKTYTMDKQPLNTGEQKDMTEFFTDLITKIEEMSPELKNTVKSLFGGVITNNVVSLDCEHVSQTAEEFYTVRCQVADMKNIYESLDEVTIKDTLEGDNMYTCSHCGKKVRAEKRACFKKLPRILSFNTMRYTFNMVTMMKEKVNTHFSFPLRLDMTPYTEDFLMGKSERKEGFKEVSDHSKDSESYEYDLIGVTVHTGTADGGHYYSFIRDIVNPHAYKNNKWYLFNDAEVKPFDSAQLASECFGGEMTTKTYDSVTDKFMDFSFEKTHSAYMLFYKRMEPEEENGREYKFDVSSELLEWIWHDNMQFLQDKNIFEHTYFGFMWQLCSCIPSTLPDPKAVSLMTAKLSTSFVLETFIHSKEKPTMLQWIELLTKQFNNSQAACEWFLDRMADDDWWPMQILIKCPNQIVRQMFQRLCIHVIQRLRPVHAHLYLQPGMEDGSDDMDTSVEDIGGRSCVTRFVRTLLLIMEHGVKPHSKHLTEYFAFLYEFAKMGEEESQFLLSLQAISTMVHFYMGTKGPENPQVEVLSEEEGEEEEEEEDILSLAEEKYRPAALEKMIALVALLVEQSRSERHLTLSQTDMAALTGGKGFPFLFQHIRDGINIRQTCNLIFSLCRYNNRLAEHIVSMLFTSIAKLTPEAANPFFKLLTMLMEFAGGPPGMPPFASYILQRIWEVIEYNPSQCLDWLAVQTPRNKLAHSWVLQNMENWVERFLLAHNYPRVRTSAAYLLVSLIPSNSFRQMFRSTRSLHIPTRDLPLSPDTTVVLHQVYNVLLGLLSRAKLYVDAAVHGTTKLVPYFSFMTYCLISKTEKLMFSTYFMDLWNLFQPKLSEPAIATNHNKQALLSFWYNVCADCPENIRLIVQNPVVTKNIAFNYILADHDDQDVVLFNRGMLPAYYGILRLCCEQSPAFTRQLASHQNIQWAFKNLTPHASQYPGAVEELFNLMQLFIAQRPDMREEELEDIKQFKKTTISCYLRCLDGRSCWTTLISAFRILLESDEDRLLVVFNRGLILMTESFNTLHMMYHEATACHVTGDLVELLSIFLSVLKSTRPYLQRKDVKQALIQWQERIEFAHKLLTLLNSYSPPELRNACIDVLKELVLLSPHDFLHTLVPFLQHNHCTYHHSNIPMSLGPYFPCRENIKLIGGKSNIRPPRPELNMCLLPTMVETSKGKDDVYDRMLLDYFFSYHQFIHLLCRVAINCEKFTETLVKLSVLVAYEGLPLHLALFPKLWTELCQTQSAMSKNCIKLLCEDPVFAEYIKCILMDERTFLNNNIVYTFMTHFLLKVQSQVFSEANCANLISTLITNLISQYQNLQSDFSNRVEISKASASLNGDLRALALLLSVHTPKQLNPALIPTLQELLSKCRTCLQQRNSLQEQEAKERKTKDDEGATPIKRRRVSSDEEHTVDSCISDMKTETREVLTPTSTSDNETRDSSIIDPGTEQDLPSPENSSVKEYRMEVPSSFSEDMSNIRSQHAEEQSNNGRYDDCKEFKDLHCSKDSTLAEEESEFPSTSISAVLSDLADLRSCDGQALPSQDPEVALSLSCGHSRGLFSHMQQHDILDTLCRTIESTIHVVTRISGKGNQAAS

O=C(CCl)N1CCOCC1C1CC1 (stereo not given)
inactive: USP34 0.0844 | USP36 -0.0397 | USP38 0.0391 | USP39 0.265 | USP4 -0.101
